Measured values taken from PubChem BioAssay (Tox21).
Inconclusive results are not listed. Where a call stands in place of a potency, no number is given. A structure can be active in one record and inactive in another. Active and inactive are the calls of the source. Unless noted, calls come from the whole dose curve; as a rule, active = well fitted curve in the direction sought with a large enough effect in the repeat runs; inconclusive = weak or mixed curves; inactive = no such curve, though single readings can be large; an effect the other way counts as inactive or inconclusive.

Columns and labels:
[1] = A CellTox Green Cytotoxicity Assay to monitor cytotoxicity in HepG2 cells - 8 hour (AID 1224890); note: nearly all actives have a fitted effect of over 45% in size
In short: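 HepG2 cells, 600/well, preincubated 5 h with CellTox Green dye, then exposed to Tox21 compounds in DMSO at 37 C for up to 40 h. Dead-cell DNA fluorescence read at the indicated time point.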

[2] = qHTS assay to identify small molecule antagonists of the estrogen receptor alpha (ER-alpha) signaling pathway using the BG1 cell line in the presence of 0.1 nM 17-beta-estradiol - cell viability counter screen (AID 1259241); note: nearly all actives have a fitted effect of over 40% in size
In short: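 Cytotoxicity counter-screen: live-cell protease activity measured by fluorescence (30 min reagent step) in the same wells. Cells were VM7Luc4E2 with endogenous ER-alpha and ERE-driven luciferase, treated 22 hr at 37C alongside 0.1 nM 17beta-estradiol final.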

[3] = qHTS assay to identify small molecule antagonists of the androgen receptor (AR) signaling pathway using the MDA cell line in the presence of 0.5 nM R1881 - cell viability counter screen (AID 1259242); note: nearly all actives have a fitted effect of over 45% in size
In short: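 MDA-kb2 cells (MMTV-luciferase, AR/GR responsive) were treated with compounds plus 0.5 nM R1881 (final) for 16 hr at 37C, 0% CO2. Viability was then read in the same wells as live-cell protease fluorescence (CellTiter-Fluor, 30 min).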

[4] = qHTS assay to identify small molecule HDAC inhibitors (AID 1259364); note: nearly all actives have a fitted effect of over 45% in size; note: potency is the fitted concentration of half-maximal effect
In short: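 Wild-type HCT-116 cells, plated overnight at 37 C, exposed to compounds 2 hr at 37 C; luminogenic HDAC-Glo substrate then added 30 min at room temperature. Luminescence reports relative endogenous class I/II HDAC activity.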

[5] = qHTS assay to identify small molecule HDAC inhibitors - cell viability counter screen (AID 1259365); note: series mostly up to about 92 µM; nearly all actives have a fitted effect of over 50% in size
In short: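 CellTiter-Glo luminescence (30 min, room temperature) reported viability after a 2 h compound exposure at 37 C. Cells: wild-type HCT-116, 1,500 per well, seeded the night before.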

[6] = qHTS assay to identify small molecule agonists of the sonic hedgehog signaling (Shh) pathway - cell viability counter screen (AID 1259366); note: nearly all actives have a fitted effect of over 50% in size
In short: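 Cytotoxicity counter screen: CellTiter-Fluor reagent added after 23 h compound exposure, then 1 h at 37C and fluorescence read. Cells were 3T3 Gli1-Luc, seeded 2,000 per well and dosed 4 h post-plating.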

[7] = qHTS assay to identify small molecule antagonists of the sonic hedgehog signaling (Shh) pathway - cell viability counter screen (AID 1259367); note: nearly all actives have a fitted effect of over 55% in size
In short: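 NIH/3T3-derived Gli1-Luc reporter cells (2,000 per well) rested 4 hr at 37 C, then received DMSO compounds plus conditioned medium. After 23 hr of treatment, CellTiter-Fluor was added for 1 hr at 37C and fluorescence read.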

[8] = qHTS assay to identify small molecule agonists of the sonic hedgehog signaling (Shh) pathway (AID 1259368; calls by dose curve;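 note: NIH/3T3-derived 3T3Gli1-Luc cells carrying a stable Gli1-driven firefly luciferase reporter; series mostly up to about 92 µM; nearly all actives have a fitted effect of over 15% in size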)
In short: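 NIH/3T3-derived 3T3Gli1-Luc cells with stably integrated Gli1-driven firefly luciferase, 2,000 cells/well, compounds added after 4 hr. Incubated 24 hr at 37C, 5% CO2; luminescence read after 30 min with luciferase reagent at room temperature.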

[9] = qHTS assay to identify small molecule antagonists of the sonic hedgehog signaling (Shh) pathway (AID 1259369; calls by dose curve; note: nearly all actives have a fitted effect of over 45% in size)
In short: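 NIH/3T3-derived Gli1-Luc reporter cells plated 4 h, dosed with compound, then stimulated with conditioned medium for 24 h at 37 C. Firefly luciferase luminescence read after 30 min with detection reagent at room temperature.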

[10] = qHTS assay to identify small molecule agonists of the androgen receptor (AR) signaling pathway in the presence of an antagonist - cell viability counter screen (AID 1259379);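 note: MDA-kb2 human breast cancer cells carrying an MMTV luciferase reporter; series mostly up to about 92 µM; nearly all actives have a fitted effect of over 25% in size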
In short: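 MDA-kb2 cells (MMTV-luciferase, AR/GR), 3,000/well, 5 h attachment, then 3.0 µM nilutamide (final) and compounds at 15 concentrations. Viability by CellTiter-Fluor fluorescence after 16 h at 37 °C, 0% CO2, in the reporter wells.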

[11] = qHTS assay to identify small molecule agonists of the estrogen receptor beta (ER-beta) signaling pathway - cell viability counter screen (AID 1259380); note: nearly all actives have a fitted effect of over 30% in size
In short: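 ER-beta-UAS-bla HEK293T cells in medium with 2% charcoal-stripped FBS, pre-incubated 6 hr, then treated 16 hr at 37C. Cytotoxicity read in the same wells by CellTiter-Glo luminescence after 30 min at room temperature.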

[12] = qHTS assay to identify small molecule antagonists of the estrogen receptor beta (ER-beta) signaling pathway - cell viability counter screen (AID 1259382); note: series mostly up to about 92 µM; nearly all actives have a fitted effect of over 55% in size
In short: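 ER-beta-UAS-bla HEK293T cells in 2% charcoal-stripped FBS medium, treated with compound plus 1 nM 17-beta-estradiol for 16 h at 37C. Viability read by CellTiter-Glo luminescence after 30 min at room temperature in the same wells.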

[13] = qHTS assay to identify small molecule agonists or antagonists of the thyroid stimulating hormone receptor (TSHR) signaling pathway - wild type cell line counter screen (AID 1259384; calls by dose curve)
In short: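 Wild-type HEK293 cells were plated 18 h at 37 C/5% CO2, pin-dosed with compound plus Ro20-1724 medium, held 30 min at room temperature, then given cAMP-d2 and anti-cAMP-cryptate; fluorescence was read after 1 h. Fifteen concentrations, triplicate.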

[14] = molecular target: Androgen receptor (Homo sapiens) (UniProt P10275); test: qHTS assay to identify small molecule antagonists of the androgen receptor (AR) signaling pathway using the MDA cell line in the presence of 0.5 nM R1881 (AID 1259243); note: nearly all actives have a fitted effect of over 50% in size; note: potency is the fitted concentration of half-maximal effect
In short: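 MDA-kb2 cells (MMTV-luciferase, responsive to AR and GR) at 3,000/well, rested 5 h at 37C, 0% CO2, then given compounds plus 0.5 nM R1881 (final) for 16 hr. Luciferase read with ONE-Glo after 30 min at room temperature.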

[15] = molecular target: Estrogen receptor (Homo sapiens) (UniProt P03372); test: qHTS assay to identify small molecule antagonists of the estrogen receptor alpha (ER-alpha) signaling pathway using the BG1 cell line in the presence of 0.1 nM 17-beta-estradiol (AID 1259244); note: nearly all actives have a fitted effect of over 50% in size
In short: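 VM7Luc4E2 cells (endogenous full-length ER-alpha, 4×ERE-luciferase), kept 5 days in phenol red-free, charcoal-stripped FBS medium; 4,000 cells/well. Compounds added with 0.1 nM (final) 17beta-estradiol, 22 hr at 37C; luminescence read with ONE-Glo after 30 min.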

[16] = molecular target: Androgen receptor (Homo sapiens) (UniProt P10275); test: qHTS assay to identify small molecule agonists of the androgen receptor (AR) signaling pathway in the presence of an antagonist (AID 1259381; calls by dose curve; note: nearly all actives have a fitted effect of over 15% in size)
In short: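 MDA-kb2 cells carrying MMTV-luciferase (AR/GR responsive), 3,000 cells/well, co-treated with 3.0 uM nilutamide final. Compounds at 15 concentrations, 16 hr at 37C without CO2. Luciferase luminescence read after 30 min with ONE-Glo.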

[17] = molecular target: Estrogen receptor (Homo sapiens) (UniProt P03372); test: qHTS assay to identify small molecule agonists of the estrogen receptor alpha (ER-alpha) signaling pathway in the presence of an antagonist (AID 1259383; calls by dose curve; note: top concentration of the series differs between compounds; nearly all actives have a fitted effect of over 15% in size)
In short: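 VM7Luc4E2 cells express endogenous full-length ER-alpha with an ERE-luciferase reporter and were hormone-deprived for 5 days. Compounds at 15 concentrations were added with 10.0nM ICI-182,780 for 22hr at 37C. Luminescence was read with ONE-Glo.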

[18] = qHTS assay to identify small molecule phospholipidosis (PLD) inducers (AID 1259344; active = well fitted curve in the direction sought with a large enough effect; an effect the other way counts as inactive or inconclusive)
In short: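 HepG2 cells on collagen I, attached 4 h at 37 C, were co-treated with compound and LipidTOX Red dye for 24 h at 37 C, then fixed with paraformaldehyde plus Hoechst 33342 and imaged by high-content microscopy for phospholipid accumulation.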

[19] = molecular target: Estrogen receptor beta (Homo sapiens) (UniProt Q92731); test: qHTS assay to identify small molecule agonists of the estrogen receptor beta (ER-beta) signaling pathway (AID 1259377; active = well fitted activation curve with a large enough effect in the signal ratio in the repeat runs, not every such curve was filed as active; the % refers to the signal ratio)
In short: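 Ratiometric beta-lactamase FRET read-out came after 2 h substrate loading at room temperature. It followed 16 h compound treatment at 37C of GripTite HEK293T cells carrying a UAS-bla reporter, plated in 2% charcoal-stripped FBS medium.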

[20] = molecular target: Estrogen receptor beta (Homo sapiens) (UniProt Q92731); test: qHTS assay to identify small molecule antagonists of the estrogen receptor beta (ER-beta) signaling pathway (AID 1259378; active = well fitted inhibition curve with a large enough effect in the signal ratio in the repeat runs, not every such curve was filed as active; the % refers to the signal ratio)
In short: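 ER-beta-UAS-bla HEK293T (GripTite) cells in 2% charcoal-stripped FBS medium were preincubated 6 hr at 37C, dosed with compound, then stimulated with 1 nM E2 (final) for 16 hr; beta-lactamase reporter read by B/G FRET fluorescence after 2 hr substrate loading.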

Estrogen receptor beta (Homo sapiens), sequence (Q92731 whole entry, looked up): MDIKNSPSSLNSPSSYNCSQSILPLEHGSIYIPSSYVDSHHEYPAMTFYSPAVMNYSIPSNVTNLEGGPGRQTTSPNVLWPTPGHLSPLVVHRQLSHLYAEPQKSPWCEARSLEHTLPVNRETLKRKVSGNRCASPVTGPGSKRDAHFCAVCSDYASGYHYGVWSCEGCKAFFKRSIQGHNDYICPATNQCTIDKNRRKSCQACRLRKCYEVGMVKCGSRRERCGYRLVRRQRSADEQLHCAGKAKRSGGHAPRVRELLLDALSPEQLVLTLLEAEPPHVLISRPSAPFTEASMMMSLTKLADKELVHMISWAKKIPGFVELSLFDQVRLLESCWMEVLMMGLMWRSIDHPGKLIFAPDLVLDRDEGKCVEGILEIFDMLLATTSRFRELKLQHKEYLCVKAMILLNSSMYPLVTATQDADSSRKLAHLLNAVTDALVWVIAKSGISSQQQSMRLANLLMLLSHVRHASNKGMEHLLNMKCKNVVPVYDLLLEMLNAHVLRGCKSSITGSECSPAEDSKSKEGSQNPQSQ
Estrogen receptor (Homo sapiens), sequence (P03372 whole entry, looked up): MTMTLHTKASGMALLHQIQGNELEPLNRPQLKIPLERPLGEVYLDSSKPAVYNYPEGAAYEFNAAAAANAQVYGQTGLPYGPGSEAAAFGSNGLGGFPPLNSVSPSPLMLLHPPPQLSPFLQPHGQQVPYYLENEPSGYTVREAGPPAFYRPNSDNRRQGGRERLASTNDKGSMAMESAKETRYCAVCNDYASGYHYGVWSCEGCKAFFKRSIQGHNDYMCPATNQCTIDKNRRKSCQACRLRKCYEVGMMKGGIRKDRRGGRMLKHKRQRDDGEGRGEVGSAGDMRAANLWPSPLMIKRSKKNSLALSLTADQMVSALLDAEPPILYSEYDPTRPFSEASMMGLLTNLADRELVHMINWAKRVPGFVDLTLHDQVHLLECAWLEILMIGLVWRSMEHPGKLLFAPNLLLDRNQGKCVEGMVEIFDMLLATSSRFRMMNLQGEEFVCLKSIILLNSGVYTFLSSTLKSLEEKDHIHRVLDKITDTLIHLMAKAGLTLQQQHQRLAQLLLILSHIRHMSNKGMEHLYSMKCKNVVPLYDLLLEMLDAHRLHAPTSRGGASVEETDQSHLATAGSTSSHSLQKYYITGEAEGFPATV
Androgen receptor (Homo sapiens), sequence (P10275 whole entry, looked up): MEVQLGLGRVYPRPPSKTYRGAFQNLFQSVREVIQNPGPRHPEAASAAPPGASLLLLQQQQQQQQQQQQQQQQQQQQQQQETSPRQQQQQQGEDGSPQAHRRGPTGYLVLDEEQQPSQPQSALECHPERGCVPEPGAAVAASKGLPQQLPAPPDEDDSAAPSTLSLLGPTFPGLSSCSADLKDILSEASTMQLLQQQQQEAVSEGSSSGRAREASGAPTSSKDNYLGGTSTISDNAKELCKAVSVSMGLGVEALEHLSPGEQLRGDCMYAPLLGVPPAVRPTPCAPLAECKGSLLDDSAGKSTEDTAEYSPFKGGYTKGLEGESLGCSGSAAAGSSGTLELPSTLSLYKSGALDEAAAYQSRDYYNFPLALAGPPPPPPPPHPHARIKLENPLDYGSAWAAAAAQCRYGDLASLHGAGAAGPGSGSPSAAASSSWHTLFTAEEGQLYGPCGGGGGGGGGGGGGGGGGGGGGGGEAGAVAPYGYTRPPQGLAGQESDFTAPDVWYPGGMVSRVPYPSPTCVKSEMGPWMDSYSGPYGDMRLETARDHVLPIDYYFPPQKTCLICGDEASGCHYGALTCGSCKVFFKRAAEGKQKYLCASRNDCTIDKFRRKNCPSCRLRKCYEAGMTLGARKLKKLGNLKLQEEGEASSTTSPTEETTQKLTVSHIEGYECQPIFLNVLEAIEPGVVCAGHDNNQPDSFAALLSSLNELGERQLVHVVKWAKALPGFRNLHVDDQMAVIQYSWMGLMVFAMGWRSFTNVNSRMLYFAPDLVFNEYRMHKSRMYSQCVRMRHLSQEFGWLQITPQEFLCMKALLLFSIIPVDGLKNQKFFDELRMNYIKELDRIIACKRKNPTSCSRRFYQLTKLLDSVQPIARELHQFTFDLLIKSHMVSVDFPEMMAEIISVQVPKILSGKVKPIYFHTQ

Row | SMILES | Potency [1] | Potency [2] | Potency [3] | Potency [4] | outcome [5] | Potency [6] | Potency [7] | Potency [8] | Potency [9] | Potency [10] | Potency [11] | Potency [12] | outcome [13] | Potency [14] | Potency [15] | Potency [16] | Potency [17] | outcome [18] | Potency [19] | Potency [20]
1 | c1ccc(N=Nc2ccccc2)cc1 | inactive | inactive | inactive | 30.6 µM (active) | inactive | inactive | inactive | inactive | inactive | inactive | inactive | inactive | inactive |  |  |  |  |  |  | 
2 | COP(=O)(OC)OC | inactive | inactive |  | inactive | inactive | inactive | inactive | inactive | inactive | inactive |  | inactive | inactive | 61.6 µM (active) and inactive | inactive | inactive | inactive |  |  | 
3 | CC(C)NC(C)C | inactive | inactive |  | inactive | inactive | inactive | inactive | inactive | inactive | inactive | inactive | inactive |  |  | inactive |  | inactive | inactive | inactive | inactive
4 | C=CCN(CC=C)C(=O)C(Cl)Cl | inactive | inactive |  | inactive | inactive | inactive | inactive | inactive | inactive | inactive |  | inactive |  |  |  |  |  |  | inactive | inactive
